Here are results for 16 compounds from PubChem BioAssay.

Assay [1] can be described thus: compound effects on lung adenocarcinoma cell viability – A549, calcein-AM fluorescence, 48 h, basal, profiling panel (AID 1162). Particulars: higher = more signal.
Assay [2] can be described thus: compound effects on differentiated 3T3-L1 adipocyte viability – cell-based, 3T3-L1 adipocytes, calcein-AM fluorescence, 48 h, basal, profiling panel (AID 1163). The note with it: 3T3-L1 adipocytes viability, higher = more signal.
A short description of assay [3]: compound effects on hepatocellular carcinoma cell viability – HepG2, calcein-AM fluorescence, 48 h, basal, profiling panel (AID 1164). The note with it: higher = more signal.
Assay [4] in a line: compound effects on multiple myeloma cell viability – MM1S, calcein-AM fluorescence, 48 h, basal, profiling panel (AID 1165).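 Further: viability of MM1S multiple myeloma cells under basal unstimulated conditions.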 The note with it: higher = more signal.
Assay [5] is described as follows: calcein-AM signal in unstimulated myeloma cells – cell-based, calcein-AM fluorescence, 48 h, PK04 Diversity Set, profiling panel (AID 1166).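 Further: cells grown under basal conditions without added stimulus.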 Particulars: RPMI8226 myeloma viability, higher = more signal.
Assay [6] in a line: JC-1 mitochondrial signal, unstimulated HepG2 cells – cell-based, JC-1 fluorescence, 24 h, 100 nL compound, profiling panel (AID 1167). The note with it: HepG2 mitochondrial potential, higher = more signal.
Assay [7] can be described thus: JC-1 mitochondrial signal, unstimulated adipocytes – cell-based, JC-1 fluorescence, 3T3-L1 adipocytes, 24 h, 100 nL compound, profiling panel (AID 1168). The note with it: JC-1 mitochondrial fluorescence, higher = more signal, called active from +8 up or from −8 down.
Assay [8] can be described thus: JC-1 mitochondrial signal, unstimulated myeloma cells – cell-based, JC-1 fluorescence, RPMI8226, 24 h, 100 nL compound, profiling panel (AID 1169). Particulars: JC-1 mitochondrial potential fluorescence, higher = more signal.
Assay [9] in a line: JC-1 mitochondrial signal, unstimulated MM1S myeloma – cell-based, JC-1 fluorescence, 24 h, 100 nL compound, profiling panel (AID 1170). Particulars: MM1S mitochondrial potential, higher = more signal.
A short description of assay [10]: resazurin metabolic signal in A549 cells – cell-based, resazurin fluorescence, 24 h, PK04 Diversity Set, profiling panel (AID 1171). The note with it: A549 viability, higher = more signal, called active from +8 up or from −8 down. In general terms: Alamar Blue is a resazurin reagent that responds to reducing activity.

Activity calls are given as the source filed them.
Further: test concentration not given here.

For `CCCCC(O)C1C=CC2C(=O)N(c3ccccc3)C(=O)C2N1Nc1ccccc1F` (stereo not given), the z-score in [1] was -0.0693; in assay [2] it was -0.767; in [3], 0.297; in assay [4], 0.447; in assay [5] it was -0.812; in [6] it was -1.75. Also, the z-score in [7] is -0.935 (inactive); in assay [8], -0.425; in assay [9], -0.444; in assay [10], -0.684 (inactive).
With `CN1C(=O)C2C=CC(C(O)Cc3ccccc3)N(Nc3ccccc3)C2C1=O` (stereo not given), the z-score in assay [1] is 0.368; in assay [2] it was -1.33; in assay [3], 0.0486; in assay [4] it was -1.48; in assay [5], -0.618; in assay [6], -1.32. Moreover, the z-score in [7] is -1.06 (inactive); in assay [8] it was 0.0363; in assay [9] it was 0.155; in assay [10], -0.528 (inactive).
With `C=CC[C@@]1(C(N)=O)N=C(c2ccc(OCCCO)cc2)O[C@@H]1c1ccccc1CN=[N+]=[N-]`, the z-score in assay [1] is 0.0465; in assay [2] it was 1.69; in assay [3], 0.0287; in assay [4], 0.204; in assay [5] it was -0.189; in assay [6] it was -2.45. In addition, the z-score was -0.337 (inactive) in [7], -0.231 in assay [8], -1.79 in assay [9] and -0.29 (inactive) in assay [10].
Turning to `CC(C)C[C@@H]1NC(=O)[C@@H]2C[C@H](C(=O)NCCCCCN)[C@H](c3cccc(OCCO)c3)N2C1=O`, the z-score was 0.938 in assay [1]; 0.624 in [2]; 1.89 in [3]; 0.767 in assay [4]; 1.26 in assay [5]; 1.75 in [6]. In addition, the z-score is 0.00134 (inactive) in assay [7], -0.71 in assay [8], -0.495 in assay [9] and -0.217 (inactive) in [10].
In the case of `CC(C)C[C@@H]1NC(=O)[C@H]2C[C@@H](C(=O)NCCCCCCN)[C@@H](c3ccc(O)cc3)N2C1=O`, the z-score was -0.145 in assay [1]; 0.106 in assay [2]; -0.766 in assay [3]; -0.495 in assay [4]; -0.953 in assay [5]; 0.414 in assay [6]. Moreover, the z-score in [7] was -0.217 (inactive); in assay [8], -0.279; in assay [9] it was 0.861; in [10], -0.939 (inactive).
Consider `C=CCOC(=O)[C@H]1[C@@H]2C(=O)O[C@@H](c3ccccc3)[C@@H](c3ccccc3)N2[C@@H](c2ccc(OCCOC(=O)[C@H]3C[C@H]4C(=O)N[C@@H](CC(C)C)C(=O)N4[C@H]3c3ccc(O)cc3)cc2)[C@]12C(=O)Nc1ccc(I)cc12`, for which the z-score in assay [1] is 0.709; in assay [2] it was -0.212; in assay [3], 1.8; in assay [4] it was -2.02; in assay [5], 0.0851; in assay [6], -0.626. Besides, the z-score is -0.804 (inactive) in assay [7], -0.418 in [8], -0.859 in [9] and 0.0559 (inactive) in assay [10].
Consider `[N-]=[N+]=Nc1ccccc1C[C@]1(C(=O)NCC(O)CO)N=C(c2ccc(OCCCO)cc2)O[C@H]1c1ccccc1N=[N+]=[N-]` (stereo not given in full), for which the z-score is -1.04 in assay [1]; -0.676 in assay [2]; -1.12 in assay [3]; -2.98 in assay [4]; -3.14 in assay [5]; -0.162 in assay [6]. Moreover, the z-score in [7] is 0.153 (inactive); in [8], -1.19; in [9], -1.3; in [10], -1.19 (inactive).
Regarding `COc1ccc([Si](C)(C)[C@@H]2[C@@H](CCO)O[C@]3(C(=O)N(Cc4ccc(N5C(=O)COc6ccccc65)cc4)c4ccccc43)[C@H]2C)cc1`, the z-score in [1] is -1.54; in assay [2] it was -0.0973; in [3], -3.87; in [4], -2.41; in assay [5] it was -3.72; in [6] it was -0.917. The z-score in assay [7] is -0.189 (inactive); in assay [8], -0.923; in [9], -1.53; in assay [10] it was -2.38 (inactive).
For `CC(C)(C)OC(=O)CC[C@]1(C(=O)NCC(O)CO)COC(c2ccc(OCCCO)cc2)=N1` (stereo not given in full), the z-score is 0.208 in assay [1]; -0.388 in assay [2]; -0.665 in assay [3]; -1.01 in [4]; 0.418 in assay [5]; -0.76 in assay [6]. Moreover, the z-score is 0.176 (inactive) in [7], 0.527 in assay [8], -0.23 in assay [9] and 0.706 (inactive) in assay [10].
Take `COCCOC(=O)N1C(=O)[C@@]2(c3cc(C#CCCO)ccc31)[C@H](C(=O)Nc1nc3ccccc3s1)[C@H]1C(=O)O[C@H](c3ccccc3)[C@H](c3ccccc3)N1[C@@H]2c1ccc(OCCO)cc1`: the z-score is -0.324 in assay [1]; -0.0713 in assay [2]; 0.555 in assay [3]; -0.315 in assay [4]; -0.234 in assay [5]; -3.53 in [6]. Besides, the z-score in assay [7] was 0.823 (inactive); in assay [8], -0.371; in assay [9] it was -1.41; in [10], 1.24 (inactive).
Regarding `Cc1ccc(S[C@]2(C(=O)NCCN3CCOCC3)CC(=O)N(Cc3ccccc3)[C@@H]2c2ccc(CO)cc2I)cc1`, the z-score is -0.242 in assay [1]; 1.1 in [2]; -0.705 in assay [3]; -2.08 in [4]; -2.5 in assay [5]; 0.119 in assay [6]. The z-score in assay [7] is -0.688 (inactive); in assay [8], -0.383; in assay [9] it was -2.44; in [10], 0.394 (inactive).
As for `CCCC[C@@H]1C[C@H]1[C@@H](NC(=O)c1ccco1)c1ccc(Cl)cc1`, the z-score is -2.3 in assay [1]; -0.679 in [2]; -0.746 in assay [3]; -1.95 in assay [4]; -2.24 in assay [5]; 2.38 in assay [6]. Moreover, the z-score was -0.732 (inactive) in assay [7], -0.318 in assay [8], -1.37 in [9] and 0.473 (inactive) in assay [10].
Take `CCc1oc(CC[C@@H](CO)NC(=O)NCCn2cc(C3(O)CCCCC3)nn2)c(C(=O)OC)c1C(=O)OC`: the z-score was -0.0645 in assay [1]; -0.33 in assay [2]; -0.68 in [3]; -0.0035 in assay [4]; 0.0168 in assay [5]; -0.176 in [6]. Moreover, the z-score was -0.0732 (inactive) in [7], 0.756 in [8], 0.14 in assay [9] and -0.892 (inactive) in [10].
With `O=C1C[C@]2(c3ccc([N+](=O)[O-])cc3)C(=O)N(CCN3CCOCC3)c3cc(CO)ccc3[C@H]2N1C1CCCCC1`, the z-score in [1] is 0.648; in assay [2], 0.239; in assay [3], 1.87; in [4], -0.121; in assay [5], 0.346; in assay [6], 0.756. In addition, the z-score is 0.155 (inactive) in [7], 0.0691 in [8], -0.509 in assay [9] and -1.17 (inactive) in assay [10].
As to `CC(C)C[C@H]1NC(=O)[C@@]23C(=O)N[C@@H](Cc4ccccc4)C2[C@H](C)[C@@]2(C)O[C@H]2C3/C=C/C/C=C\CNC(=O)[C@H](Cc2ccccc2)NC1=O` (stereo not given in full), the z-score in assay [1] is -0.278; in [2] it was 0.733; in assay [3], -1.03; in assay [4] it was -0.207; in assay [5], -0.567; in [6] it was 0.804. Further, the z-score in assay [7] is -0.172 (inactive); in [8], -1.09; in [9], 0.687; in assay [10] it was 0.217 (inactive).
Take `CN(C)C(=O)[C@@]1(Cc2ccccc2)N=C(c2ccc(OCCCO)cc2)O[C@H]1c1ccccc1N=[N+]=[N-]`: the z-score in assay [1] is -1.45; in assay [2], 1.22; in assay [3] it was -1.84; in assay [4] it was -2.53; in assay [5], -3.91; in [6], 1.48. For the same compound, the z-score in assay [7] was 1.17 (inactive); in [8] it was -0.981; in [9] it was -2.53; in [10], -1.63 (inactive).
